# Screens (PubChem BioAssay)
# This is one part of a sample in which hits are shown more often than they occur.
# Pf Dd2 inh: blocks in vitro growth of P. falciparum Dd2; P. falciparum Dd2 growth, SYBR Green, 72 h; Potency, µM (highest dose often 28.9 µM), for the others: at the highest dose activity, negative = inhibition, actives largely listed as inhibitors; 120,000 compounds, 4.3% hits; AID 1347417; active means well fitted inhibition curve with a large enough effect;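 further: plate controls were DMSO vehicle for no effect and reference drug for full effect; nearly all actives have a fitted effect of over 65% in size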
#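 Readout: SYBR Green fluorescence, 485 nm excitation, 535 nm emission, after ~16 h lysis at 37C. Before that, Dd2-infected red cells (2.5% hematocrit) grew 72 h with compound, 29 uM top final concentration.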
# Active calls of the source: *; i = inactive; [ ] = dose if it differs, or a comment. Potency means the concentration at half of the fitted maximal effect.
SMILES,Pf Dd2 inh
Cc1ccc(C)c(S(=O)(=O)c2nnn3c2nc(N2CCCCC2)c2ccccc23)c1,13µM*
CCN(CCCNC(=O)c1cc2c(=O)[nH]c3ccc(C)cc3c2s1)Cc1ccccc1,7.9µM*
O=C(c1[nH]nc2c1COc1ccccc1-2)N1CCCC(Cc2nc(C3CCOCC3)no2)C1 (stereo not drawn),i
Cc1oc2c(c1C(=O)NCCN(C)C)CN(C(=O)c1ccncc1)CC2,-9%
Cc1nc(NCCN2CCCC(C(N)=O)C2)c2cccnc2n1 (stereo not drawn),11%
CCc1cccc(NC(=O)Cn2cc(C(=O)c3ccncc3)c(=O)c3cc(C)c(C)cc32)c1,10µM*
Cc1ccc(S(=O)(=O)N2CCCC(Cn3c(C)nc4cccnc43)C2)cc1 (stereo not drawn),-6%
O=C1CCN(C(=O)c2ccco2)CCCC(C(=O)NCc2ccccc2)CCN1 (stereo not drawn),-13%
NCCn1cc(C(=O)NCC(O)c2ccccc2C(F)(F)F)nn1 (stereo not drawn),9%
Cn1cc(-c2cc(-c3ccncc3)c3cncn3c2)cn1,i
COc1cccc(CNC(=O)[C@@H]2C[C@@H](O)CN2C2CCN(C(=O)c3cccs3)CC2)c1,8.9µM*
CNC(=O)C1(N2CCC[C@H]2C(=O)NCC2CC2)COC1,5%[44.1 µM]
CC(C)OCCCNc1ncnc2c1CN(C1CCNC1)C(=O)CN2C (stereo not drawn),10%
O=C(NC1CC1)[C@@H]1C[C@H](Oc2ccccc2)CN1C(=O)C1CCCC1,-2%
O=C1NCCCCCCN(Cc2ccncc2)[C@@H]2CN(C(=O)Nc3ccccc3F)CC[C@H]12,i
CC1=NS(=O)(=O)N(CCCN2C(=O)c3ccccc3C2=O)C=C1C(=O)O,-7%
COCCNc1ncccc1-c1noc([C@@H]2CCCN2C2CCN(C(C)=O)CC2)n1,i
O=C(c1cn2ccsc2n1)N1CCC2(CCNCC2)CC1,-6%
CCOc1ccccc1NC(=O)N1CCC(N2CC(OCCOC)C23CCCCC3)CC1 (stereo not drawn),i
O=C(NCCc1cccs1)c1ccc(Cn2c(SCc3ccccc3)nc3cccnc32)cc1,11µM*
O=C(c1cc(C2CC2)nc2onc(C3CCCNC3)c12)N1CCC(F)CC1 (stereo not drawn),-1%
Clc1ccc(CSc2nc(NCCc3ccccc3)c3ccccc3n2)cc1,10µM*
CCSc1ncc(Cl)c(C(=O)N2CCN(c3ccccc3OC)CC2)n1,34%
O=S(=O)(Cc1ccccc1)NC[C@H]1COCc2nc3cccnc3n21,i
Cc1ccc(Cn2cc(S(=O)(=O)c3ccc(Cl)cc3)c(=O)c3cc4c(cc32)OCO4)cc1,-1%
SMILES,Pf Dd2 inh
CN(Cc1ccc(F)cc1)C(=O)c1ccccc1Cl,-15%[44.1 µM]
O=C1NCc2ccccc2CC12CCCN(Cc1c(F)cccc1Cl)C2 (stereo not drawn),-20%
COc1ccc(CNC(=O)c2cc(-c3ccc(Br)s3)nc3ccccc23)c(OC)c1,28%[5.79 µM]
COc1ccc(-c2nc(CN3CCC(C(=O)NCCCN4CCN(c5ccccc5F)CC4)CC3)c(C)o2)cc1OC,10µM*
COC(=O)COc1ccc(-c2nnc(Nc3ccc(O)cc3)c3ccccc23)cc1,i
Cc1cccc(-c2noc(-c3ccccc3OCC(=O)Nc3ccc([N+](=O)[O-])cc3)n2)c1,13%
Cc1cccc(C)c1NC(=O)Cn1cc(C(=O)c2ccco2)c2ccccc21,-17%
CCNc1ccc(-c2nc(-c3ccccn3)no2)cc1[N+](=O)[O-],-14%
CNC(=O)CCn1ncc2cc(OCc3ccccc3-c3cc(F)ccc3C)ccc21,3.2µM*
CCOc1ccc(CNC(=O)Cn2nc(N3CCN(c4ccccc4)CC3)ccc2=O)cc1,-2%
O=C(Cn1ccn2nc(-c3ccc(F)cc3)c(CO)c2c1=O)N1CCN(c2ccccc2F)CC1,i
CC(=O)N1CC2(CCCN2Cc2cccnc2)Cc2ccccc21 (stereo not drawn),-29%
CCNC(=O)N1CCCCCCN(C)C(=O)[C@@H]2CCC[C@@H]21,-15%
CC(=O)N1CC2(CCCCN2Cc2ccc(Cl)cc2)Cc2ccccc21 (stereo not drawn),4%
COc1ccc(Br)cc1CNC(=O)CSc1n[nH]c(-c2ccccc2)n1,3%
Cc1ccccc1-c1nccn2c(C3CN(Cc4ccc(O)cc4)C3)ncc12,11µM*
O=C(Nc1ccc(Cl)cc1)c1ccc(Cn2ccn3nc4c(c3c2=O)CCCC4)cc1,8.9µM*
O=C(c1ccc(Cl)cc1)N1CC2(CCN(Cc3c[nH]c4ccccc34)CC2)Cc2ccccc21,2.5µM*
COc1ccc(-c2noc(-c3cccn3CC(=O)N3CCOc4ccc(C)cc43)n2)cc1F,4µM*
CN(c1ccccc1)c1cc(=O)c2ccnc(N3CCOCC3)c2o1,-11%[44.1 µM]
O=C(O)C1(CC2CC2)CCCN(Cc2ncccn2)C1 (stereo not drawn),-3%
O=C(CN1C(=O)C(c2ccccc2)=NC12CCCC2)Nc1ccc(C(F)(F)F)cc1,-6%
O=C(Cn1ccn2nc(-c3ccc(F)cc3)c(CO)c2c1=O)N1CCCC1,i
CNC(=O)[C@H]1C[C@H](Oc2ccccc2)CN1Cc1ccc(OC(C)C)cc1,-12%
Cc1nn(-c2ccc(C(F)(F)F)cc2)c(C)c1[C@@H]1C=C[C@@H](NC(=O)CSCC(=O)O)C1,i
SMILES,Pf Dd2 inh
O=C(N1CC=C(c2ccc(F)cc2)CC1)C12CNCC1CNC2 (stereo not drawn),i
COCCN1C(=O)c2ccccc2C(C(=O)Nc2ccc(F)cc2)C12CCCCC2 (stereo not drawn),-19%
Cc1cccc(C)c1NC(=O)c1nc(S(C)(=O)=O)ncc1N(Cc1ccc(F)cc1)Cc1ccco1,-23%
COc1ccc(-c2nc(C(C)C)nc3c2CCN(C(=O)Nc2ccc(Cl)cc2)CC3)cc1,i
COCc1ccc2c(c1)c(OC(C)(C)C(=O)NCC(F)(F)F)nn2Cc1ccccc1,i
O=C(C1CCCN(c2nc3ncccc3o2)C1)N1CCCC1 (stereo not drawn),-4%[44.1 µM]
CC(=O)c1cccc(NC(=O)c2sc3nc4c(cc3c2N)CCCC4)c1,25%
COC(=O)c1sccc1S(=O)(=O)N(CC(=O)Nc1ccc(C)cc1)c1ccccc1,-17%
Cc1oc2c(c1C(=O)N1CCOCC1)CN(Cc1cccnc1)CC2,-6%
O=C1CCN(C(=O)COc2ccc(F)cc2)CCCCCCN1,-19%
c1ccc(Cn2cnnc2CC2CCCNC2)cc1 (stereo not drawn),19%
COc1ccc2c(c1)CN(Cc1ccccc1Cl)CC[C@H]1COC(=O)N21,11µM*
O=C(c1coc(COc2cccc(F)c2)n1)N1CCN(c2ccccc2)CC1,7%
O=C1[C@H]2CN(Cc3cccc(Cl)c3F)C[C@H]2C(=O)N1CCc1ccccc1,20%
Cc1ccc(Cn2c(SCc3ccc(C(=O)NC4CCCC4)cc3)nc3ccncc32)cc1,11µM*
O=C(c1ccc2c(c1)CC(=O)N2Cc1ccccc1)N1CCN(C2CCCCC2)CC1,1.4µM*
